SMILES strings stand for the structures. Among all 89,000 compounds or so, about 440 (0.49%) were called active. For the sample, actives were picked, then their nearest neighbours and some compounds at random. Unmarked numbers belong to inactive results.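 How the source made its calls: active means inhibition above the mean inhibition across all screened compounds plus 3 SD (cut at about 11% in these data); inactive means the rest.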

Usually inhibition stands for the drop in the measured response relative to a control, in per cent.

Chain of RNA-editing ligase 1, mitochondrial (Trypanosoma brucei brucei) (P86926 whole entry, looked up): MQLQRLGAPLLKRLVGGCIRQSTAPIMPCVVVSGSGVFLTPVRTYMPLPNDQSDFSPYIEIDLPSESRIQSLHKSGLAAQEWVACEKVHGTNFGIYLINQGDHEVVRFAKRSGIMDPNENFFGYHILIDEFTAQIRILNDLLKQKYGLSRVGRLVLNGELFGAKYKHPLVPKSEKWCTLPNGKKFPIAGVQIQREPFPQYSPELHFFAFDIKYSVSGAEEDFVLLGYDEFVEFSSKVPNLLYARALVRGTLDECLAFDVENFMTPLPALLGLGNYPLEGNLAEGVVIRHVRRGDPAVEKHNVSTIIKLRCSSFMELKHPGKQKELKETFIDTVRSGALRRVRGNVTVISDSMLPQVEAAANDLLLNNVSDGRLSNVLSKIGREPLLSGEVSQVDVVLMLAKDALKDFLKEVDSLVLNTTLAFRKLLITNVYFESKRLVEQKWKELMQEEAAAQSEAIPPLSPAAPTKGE

This experiment addresses RNA-editing ligase 1, mitochondrial (Trypanosoma brucei brucei) (UniProt P86926). Nature of the experiment: T. brucei editing ligase REL1 blockade – biochemical, FRET fluorescence, primary screen (AID 1117264).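 Further: 0% = plate median of test wells and 100% = NSC42067 control.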 As to conditions: TbREL1 RNA ligation, at 9.66 µM, stronger effect = higher value.
With `CN1CCN(c2cc(N3CCNCC3)ccc2[N+](=O)[O-])CC1`, the inhibition is 13.9% (active).

In the case of `COc1ccc(-c2nn(CCC#N)cc2C(=O)O)cc1`, the inhibition is -2.19%.

Regarding `CCOC(=O)CNC(=O)N1Cc2cc(N3CCCCC3)ccc2-n2nncc2C1`, the inhibition is 2.4%.

In the case of `CC1CCCCN1Cc1cccnc1` (stereo not given), the inhibition is 13.3% (active).

Consider `CSc1ccc(C(=O)C2CCCN(Cc3ccn[nH]3)C2)cc1` (stereo not given), for which the inhibition was 0.96%.

As for `COc1cccc(-c2nc3ccc(N4CCN(C)CC4)cc3[nH]2)c1`, the inhibition was 5.54%.

On to `Cc1cccc(NC(=O)N2CC3CC(C2)c2cccc(=O)n2C3)c1` (stereo not given), for which the inhibition was 3.86%.

With `O=c1[nH]c2ccccc2n1C1CCN(C(c2ccccc2)c2nnnn2Cc2ccccc2)CC1` (stereo not given), the inhibition is 23.1% (active).

In the case of `COC(=O)C1=C(c2ccc(F)cc2OCc2ccccc2)C[C@@H]2CC[C@H]1N2C(=O)NCc1ccc(C(C)(C)C)cc1`, the inhibition was -1.57%.

Turning to `CN1CCN(C(=S)SCC(=O)Nc2ccc(Cl)cc2C(=O)c2ccccc2)CC1`, the inhibition was 2.78%.

With `CCOP(=O)(OCC)C(NC(=O)NC)C(N)=O` (stereo not given), the inhibition was 2.84%.

For the molecule `COC(=O)C1=C(c2ccccc2OCc2ccccc2)C[C@@H]2CC[C@H]1N2C(=O)NCc1ccc(OC)cc1`, the inhibition is -0.93%.

Take `COc1cc(C(=O)N2Cc3ccc(Br)cc3-n3nncc3C2)cc(OC)c1OC`: the inhibition is 2.36%.

As for `COc1ccc(-n2nnnc2C(c2cccc3ccccc23)N2CCC(n3c(=O)[nH]c4ccccc43)CC2)cc1` (stereo not given), the inhibition was -2.29%.

On to `CCC(=NCCc1ccccc1)c1c(O)n(C2CCCCC2)c(=O)[nH]c1=O`, for which the inhibition was -0.24%.

(Values after PubChem BioAssay AID1117264 (The Scripps Research Institute Molecular Screening Center, 2014).)
